Test results taken from PubChem BioAssay (Tox21).
Results filed as inconclusive are left out. Entries that show only a call come without a potency. Calls of active or inactive are those of the source. Calls follow the shape of the dose curve; as a rule, active = well fitted cell-killing curve with a large enough effect in the repeat runs; inconclusive = weak or mixed curves, or effect the other way; inactive = flat fitted curve, though single readings scatter.

Assay: qHTS assay to identify small molecule antagonists of the androgen receptor (AR) signaling pathway using the MDA cell line in the presence of 0.5 nM R1881 - cell viability counter screen (AID 1259242); also: nearly all actives have a fitted effect of over 45% in size
Conditions: MDA-kb2 viability, CellTiter-Fluor protease fluorescence, 16 h; series mostly up to 92.4 µM
In short: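 Steps: plate MDA-kb2 cells, rest 5 hr at 37C without CO2; pin in compounds in DMSO; add R1881 to 0.5 nM final; incubate 16 hr; add CellTiter-Fluor, 30 min; read fluorescence.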
With CC(C(=O)O)c1ccc2c(c1)Cc1cccnc1O2 (centres undefined) the Potency was “inactive”.
For Cc1cc(SC2=C(O)C[C@@](CCc3ccc(N)cc3)(C(C)C)OC2=O)c(C(C)(C)C)cc1CO, the Potency was “inactive”.
For Oc1ccc(CCNCCCCCCNCCc2ccccc2)cc1O, the Potency was “inactive”.
For CCN(CCCCOC(=O)c1ccc(OC)c(OC)c1)C(C)Cc1ccc(OC)cc1 (centres undefined), the Potency was “inactive”.
For O=Cc1ccc(Cl)c([N+](=O)[O-])c1, the Potency was “inactive”.
In the case of CC(C)CCCCCCCOC(=O)c1ccc(C(=O)OCCCCCCCC(C)C)c(C(=O)OCCCCCCCC(C)C)c1, the Potency is reported as “inactive”.
With Cc1ccc(NC(=O)c2ccc(CN3CCN(C)CC3)cc2)cc1Nc1nccc(-c2cccnc2)n1 the Potency was “inactive”.
With O=S(=O)(O)c1cc(Cl)c(Cl)cc1Cl the Potency was “inactive”.
In the case of Cc1nc(C)c(C)nc1C, the Potency is reported as “inactive”.
In the case of CCn1nc(Cc2ccccc2)cc1C1CCN(C[C@H]2C[C@H](N(C)[C@@H](C(=O)O)C(C)C)C[C@@H]2c2cccc(F)c2)CC1, the Potency is reported as “inactive”.
With O=C(Cl)c1cc(Cl)cc(Cl)c1 the Potency was “inactive”.
In the case of c1ccc(CCNc2nc(-c3ccccc3)cs2)cc1, the Potency is reported as “inactive”.
With O=C(N[C@@H](Cc1ccccc1)[C@@H](O)C(=O)N1C[C@@H](O)[C@@H](O)C1)c1cc2cc(Cl)ccc2[nH]1 the Potency was “inactive”.
In the case of CC(C)(C)NCC(O)COc1ccc(NC(=O)NC2CCCCC2)cc1 (centres undefined), the Potency is reported as “inactive”.
For CC(C)(C)c1ccc(CCC=O)cc1, the Potency was “inactive”.
In the case of CC(C)(Cc1c[nH]c2ccccc12)NCC(O)COc1ccccc1C#N (centres undefined), the Potency is reported as “inactive”.
With CCOC(=O)CC(O)(CC(=O)OCC)C(=O)OCC the Potency was “inactive”.
With CCCC(=O)OCCC(C)C the Potency was “inactive”.
In the case of CC1=C(C)C(=O)C(CCCCC#CCCCC#CCO)=C(C)C1=O, the Potency is reported as “inactive”.
With C[C@H](CN1CCCC1)C(=O)c1ccc(C(F)(F)F)cc1 the Potency was “inactive”.
In the case of C=CC(C)CCC=C(C)C (centres undefined), the Potency is reported as “inactive”.
For O=C(c1ccc(Cl)cc1)c1ccc(Cl)cc1, the Potency was “inactive”.
In the case of CCC(=O)O[C@]1(C(=O)COC)[C@@H](C)C[C@H]2[C@@H]3CCC4=CC(=O)C=C[C@]4(C)C3(F)[C@@H](O)C[C@@]21C (some centres undefined), the Potency is reported as “inactive”.
In the case of COC(=O)C(C)(C)C, the Potency is reported as “inactive”.
For C=C[Si](OCC)(OCC)OCC, the Potency was “inactive”.
For Oc1ccc(Oc2ccccc2)cc1, the Potency was “inactive”.
With C=CC(O)CCCCC (centres undefined) the Potency was “inactive”.
In the case of O=C1c2ccccc2C(=O)C1c1ccc2ccccc2n1, the Potency is reported as “inactive”.
With O=C(OCCOCCOCCOC(=O)c1ccccc1)c1ccccc1 the Potency was “inactive”.
In the case of c1ccc(CN(Cc2ccccc2)Cc2ccccc2)cc1, the Potency is reported as “inactive”.
For CCCCCCCCCCCCSCCOCCO, the Potency was “inactive”.
In the case of CC(C)=CCC/C(C)=C/C=N/O, the Potency is reported as “inactive”.
In the case of Cc1c(N=C=O)cccc1N=C=O, the Potency is reported as “inactive”.
In the case of CCC(CC)C(=O)O, the Potency is reported as “inactive”.
In the case of O=C(O)c1ccccc1-n1cc(C(=O)O)c(=O)c2cc(Nc3c(F)cc(F)cc3Cl)c(Cl)cc21, the Potency is reported as “inactive”.
For CCCN(C1CCN(C(=O)C2CCNCC2)CC1)[C@@H]1CCc2ccc(OC)cc2C1, the Potency was “inactive”.
In the case of Clc1cc(Cl)c2c(c1)N=C1CCCCCN1C2, the Potency is reported as “inactive”.
With C=C[Si]1(C)O[Si](C)(C=C)O[Si](C)(C=C)O[Si](C)(C=C)O1 (centres undefined) the Potency was “inactive”.
In the case of CCOC(C)OCC, the Potency is reported as “inactive”.
